According to the supplement of paper PMC13380429:

Legend:
[1] = system: Vero E6 infected with SARS-CoV-2; assay: morphology score (similarity to uninfected cells); higher = more like uninfected cells; conditions: 24 h
[2] = system: Vero E6 infected with SARS-CoV-2; assay: SARS-CoV-2 infection rate relative to infected DMSO; higher = more infection, active = 60 or less; conditions: 24 h

| SMILES | morphology score [1] | SARS-CoV-2 infection rate [2] |
| --- | --- | --- |
| CCN(CC)CCN(Cc1ccc(-c2ccc(C(F)(F)F)cc2)cc1)C(=O)Cn1c(SCc2ccc(F)cc2)nc(=O)c2c1CCC2 [darapladib] (0.833333 µM) | -0.0453 | 106% (inactive) |
| CC[C@H](c1ccc(O)cc1)[C@@H](CC)c1ccc(O)cc1 [hexestrol] (10 µM) | 0.143 | 102% (inactive) |
| COc1ccc(CC(=O)NC(/N=C(\NC#N)Nc2cccc3ncccc23)C(C)(C)C)cc1OC (stereo unspecified) (10 µM) | 0.297 | 97% (inactive) |
| O=C1/C(=C/c2ccccc2)C[C@@]2(O)[C@H]3Cc4ccc(O)c5c4[C@@]2(CCN3CC2CC2)[C@H]1O5 (0.833333 µM) | 0.732 | 23.5% (active) |
| CN1CCC(CNc2ccc3ncc(-c4cccc(OC(F)(F)F)c4)n3n2)CC1 (0.833333 µM) | 0.201 | 108% (inactive) |
| CC1CCC(NC(=O)N(CCCl)N=O)CC1 (stereo unspecified) [semustine] (10 µM) | -0.0906 | 116% (inactive) |
| Cc1cc(C(=CNc2ccc(Cl)cc2)C(=O)Nc2ccc(Cl)cc2)on1 (10 µM) | 0.005 | 103% (inactive) |
| O=C1CCC[C@@H]2[C@H]3C[C@@H](CN12)[C@@H]1CCCCN1C3 [lupanine] (10 µM) | -0.065 | 102% (inactive) |
| Cc1c(C)c2c(c(C)c1O)CC[C@@](C)(CCC[C@H](C)CCC[C@H](C)CCCC(C)C)O2 [vitamin-E] (10 µM) | -0.299 | 117% (inactive) |
| CCCC[C@@H](C=O)NC(=O)[C@H](CC(C)C)NC(=O)OCc1ccccc1 [calpeptin] (10 µM) | 0.815 | 12.5% (active) |
| CCn1c(-c2nonc2N)nc2cncc(CNC3CCNCC3)c21 (10 µM) | 0.371 | 106% (inactive) |
| CC(C)[C@H]1C(=O)N[C@@H](CCCNC(=N)N)C(=O)NCC(=O)N[C@@H](CC(=O)O)C(=O)N[C@H](Cc2ccccc2)C(=O)N1C [cilengitide] (10 µM) | -0.377 | 109% (inactive) |
| Cc1csc(-c2nnc(Nc3ccc(Oc4ncccc4-c4ccnc(N)n4)cc3)c3ccccc23)c1 (0.833333 µM) | 0.202 | 19.5% (active) |
| CCN(CC)C(=O)c1ccc(C2=CC3(CCNCC3)Oc3cccc(O)c32)cc1 (10 µM) | 0.006 | 122% (inactive) |
| COC(=O)c1ccc2c(c1)NC(=O)/C2=C(\Nc1ccc(N(C)C(=O)CN2CCN(C)CC2)cc1)c1ccccc1 [nintedanib] (10 µM) | -0.0524 | 108% (inactive) |
| CC(C)(C)NCC(O)c1cc(O)cc(O)c1 (stereo unspecified) (10 µM) | 0.0272 | 113% (inactive) |
| CC1=C(C(=O)OC(C)C)C(c2cccc([N+](=O)[O-])c2)C(C(=O)OC2CN(C(c3ccccc3)c3ccccc3)C2)=C(N)N1 (stereo unspecified) [azelnidipine] (10 µM) | 0.295 | 71.5% (inactive) |
| CC(C)NCC(O)COc1cccc2ccccc12 (stereo unspecified) [propranolol] (10 µM) | 0.148 | 103% (inactive) |
| CNCCn1c(=O)c2cc(OC)c(OC)cc2c2cnc3cc4c(cc3c21)OCO4 (10 µM) | -0.381 | 118% (inactive) |
| CN(C(=O)CN(CCO)CC(=O)N(C)C(C)(C)Cc1ccccc1)C(C)(C)Cc1ccccc1 [oxethazaine] (10 µM) | -0.169 | 102% (inactive) |
| CC1(C)NC(=O)N(c2ccc([N+](=O)[O-])c(C(F)(F)F)c2)C1=O [nilutamide] (10 µM) | 0.15 | 108% (inactive) |
| CCOC(=O)Nc1cc(-c2ccc(C)c(NS(C)(=O)=O)c2)nn2c(C)nnc12 [bromosporine] (10 µM) | -0.021 | 111% (inactive) |
| CCS(=O)(=O)CCn1c([N+](=O)[O-])cnc1C [tinidazole] (10 µM) | 0.142 | 108% (inactive) |
| Cc1cccc(Nc2nc(-c3ccncc3)cs2)c1 (0.833333 µM) | 0.455 | 61% (inactive) |
| O=C(O)CCCCC(=O)O [adipic-acid] (10 µM) | -0.0456 | 105% (inactive) |
| CON(C)C(=O)[C@H](O)[C@H](Cc1ccccc1)NC(=O)c1cc2cc(Cl)ccc2[nH]1 (10 µM) | 0.109 | 109% (inactive) |
| CCC1NC(=O)c2cc(S(N)(=O)=O)c(Cl)cc2N1 (stereo unspecified) [quinethazone] (10 µM) | 0.339 | 88% (inactive) |
| Cc1ccc(C(=O)Nc2ccc(Oc3cc4cnn(C)c4cc3-c3cn[nH]c3)c(F)c2)c(=O)n1-c1ccc(F)cc1 (0.833333 µM) | 0.172 | 106% (inactive) |
